The values below come from PubChem BioAssay AID504834 (National Center for Advancing Translational Sciences (NCATS), 2011).

The whole screen tested about 320,000 compounds, of which about 22,000 (6.9%) were called active. Inconclusive results (about 27%) are left out. Calls follow the shape of the dose curve; as a rule, active = well fitted inhibition curve with a large enough effect; inconclusive = small, poorly fitted or top-dose-only effect, or another doubt; inactive = no such curve, though single readings can be large or run the other way. The entries come from a sample that favours actives as a whole. Where a call stands in place of a potency, no number is given.
Potency is read from the fitted curve at half-maximal effect.

This test can be described thus: Primary qHTS for delayed death inhibitors of the malarial parasite plastid, 96 hour incubation. As to conditions: P. falciparum luciferase reporter growth; series mostly up to 28.7 µM. In a few lines:
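Two parasite generations (96 h, 37 C, 5% CO2) of compound exposure in infected erythrocytes (0.05% parasitemia, 2% hematocrit). Luciferase-reporter P. falciparum; decreased luminescence indicates inhibited growth, aimed at apicoplast-acting delayed death.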
With `CC(=O)Oc1ccccc1C1=NN(C(C)=O)C(c2ccccc2)C1` (stereo not drawn), the Potency entry is “inactive”.
In the case of `CC[C@@H](C)[C@H](NC(=O)CCc1c(C)c2cc3c4c(oc3c(C)c2oc1=O)CCCC4)C(=O)O`, the Potency entry was “inactive”.
Turning to `CN(C)C(=O)N=NC(=O)N(C)C`, the Potency entry was “inactive”.
As for `Cc1ccc(C(=O)NCC(=O)OCc2nnc(-c3ccccc3)o2)cc1`, the Potency result was “inactive”.
Turning to `CN1c2ccc([N+](=O)[O-])cc2C(C)(C)C12C=Cc1cc(C(=O)O)ccc1O2` (stereo not drawn), the Potency result is “inactive”.
Consider `Cc1ccc(C(=O)C(C)OC(=O)Cc2n[nH]c(=O)c3ccccc23)cc1C` (stereo not drawn), for which the Potency result is “inactive”.
As to `Cc1ccc(-n2c(C)cc(/C=N/Nc3ccc([N+](=O)[O-])cn3)c2C)c(C)c1`, the Potency was 10.4 µM (active).
For the compound `OC(c1nc2ccc(F)cc2[nH]1)C(O)c1nc2ccc(F)cc2[nH]1` (stereo not drawn), the Potency entry is “inactive”.
As to `Cc1nc2ccccc2c(=O)n1Cc1ccc([N+](=O)[O-])cc1`, the Potency entry was “inactive”.
For `Cc1c(CC(=O)NCC(=O)NCC(=O)O)c(=O)oc2cc3oc4c(c3cc12)CCCC4`, the Potency entry is “inactive”.
As for `Cc1ccccc1NC(=O)C1CCN(C(=O)NC2CCCCC2)CC1`, the Potency entry was “inactive”.
`COc1ccc(Cl)cc1C(=O)OCC(=O)NCc1cccs1`: the Potency entry is “inactive”.
With `Cc1ccc(CNC(=O)c2ccc(CS(=O)Cc3cccc(Cl)c3)o2)cc1` (stereo not drawn), the Potency result was “inactive”.
In the case of `COc1ccc(CCNC(=O)c2ccco2)cc1`, the Potency was 7.38 µM (active).
Take `COc1cccc(OCc2nnc3n2N=C(c2ccccc2)C(CC(=O)O)S3)c1` (stereo not drawn): the Potency entry is “inactive”.
Turning to `CCCOC(=O)c1[nH]c2c(c1C)C(=O)CC(c1cccs1)C2` (stereo not drawn), the Potency was 9.28 µM (active).
Next, `CCOC(=O)Cc1csc(NC(=O)Nc2ccccc2)n1`: “inactive”; `CCN(CC(=O)Nc1c(F)cccc1F)C(=O)c1ccc(S(=O)(=O)N2CCCCC2)cc1`: “inactive”.
For the compound `O=C(NCC(=O)N1CCCC(C(F)(F)F)C1)c1ccccc1F` (stereo not drawn), the Potency result was “inactive”.
Regarding `O=C(COC(=O)Cc1ccccc1F)NNC(=O)c1ccc(Cl)cc1`, the Potency entry is “inactive”.
Next, `CCC1(CC)Cc2ccccc2-c2nc(CCl)[nH]c(=O)c21`: “inactive”; `COc1ccc(S(=O)(=O)N2CCOCC2)cc1C(=O)NC1CCCCC1`: 4.65 µM (active).
As to `COc1cc(NS(=O)(=O)c2ccc(NC(=O)c3ccc([N+](=O)[O-])cc3)cc2)ncn1`, the Potency result is “inactive”.
As for `COc1ccc(C(=O)NC(C)Cn2nc(C)cc2C)cc1OC1CCN(C(C)=O)CC1` (stereo not drawn), the Potency entry is “inactive”.
The value for `Cc1ccc(O)c(NC(=O)c2cc(-c3ccco3)on2)c1` was “inactive”; that for `COc1ccc(CCNC(=O)C2CCCN(S(=O)(=O)c3ccc(OC)cc3)C2)cc1` (stereo not drawn) was “inactive”.
Next, `COc1ccccc1NS(=O)(=O)c1ccc(C)c(C(=O)NCC(c2ccco2)N(C)C)c1` (stereo not drawn): “inactive”; `COc1ccc(CCNC(=O)CCCCCNC(=O)N2CCn3c2nc2ccccc23)cc1OC`: 14.7 µM (active); `O=C(Cc1ccc(-n2c(=O)[nH]c3ccccc3c2=O)cc1)N1CCN(c2cccc(Cl)c2)CC1`: “inactive”.
Turning to `O=C(COC(=O)c1ccc(O)cc1O)NNC(=O)c1cccs1`, the Potency result was “inactive”.
Next, `COc1cc(OC)c(C(=O)OCC(=O)N2CC(=O)Nc3ccccc32)cc1OC`: “inactive”; `O=C(Nc1cccc2c1N(C(=O)c1ccco1)CCC2)c1ccco1`: “inactive”.
Regarding `O=C(O)C1CCCN1C1=NS(=O)(=O)c2ccccc21` (stereo not drawn), the Potency result was “inactive”.
As for `CC1=C(C(=O)Nc2ccccc2)SCCO1`, the Potency result is “inactive”.
The value for `CCn1c(SCC(=O)Nc2ccc3c(c2)OCCO3)nnc1-c1ccncc1` was “inactive”; that for `COc1ccc(NC(=S)N2CCCC(CO)C2)c(OC)c1` (stereo not drawn) was “inactive”.
Regarding `Cc1cc(C)c(NC(=O)CN2C(=O)NC(Cc3ccccc3)C2=O)c(C)c1` (stereo not drawn), the Potency result was “inactive”.
Regarding `COc1ccc(-c2noc(CNC(=O)C(C)Oc3ccccc3)n2)cc1` (stereo not drawn), the Potency is 13.1 µM (active).
On to `CCN(C(=O)c1cc([N+](=O)[O-])ccc1NCc1cccnc1)c1ccccc1`, for which the Potency result is “inactive”.
On to `CCC(C)(C)NC(=O)C(c1cccn1C)N(Cc1ccc(C)cc1)C(=O)Cn1nnc2ccccc21` (stereo not drawn), for which the Potency entry is “inactive”.
For the compound `CN(C(=O)COC(=O)c1nc(Cl)ccc1Cl)C1CCS(=O)(=O)C1` (stereo not drawn), the Potency entry is “inactive”.
Turning to `CCOCc1nnc(NC(=O)CCS(=O)(=O)Cc2ccccc2)s1`, the Potency result was “inactive”.
Next, `CCOC(=O)N1CCN(S(=O)(=O)N2CCCC(C(=O)NCCCN3CCC(C)CC3)C2)CC1` (stereo not drawn): “inactive”.
The value for `COc1ccc(CCNS(=O)(=O)c2cccc3cccnc23)cc1OC` was “inactive”; that for `CC(=O)c1ccc(S(=O)(=O)NCc2nnnn2-c2ccccc2)cc1` was “inactive”.
In the case of `Cc1cnc(NC(=O)CSc2c(Cl)cccc2Cl)s1`, the Potency was 10.4 µM (active).
For `CCN1C(=NCCc2cccnc2)N[C@@H](c2ccccc2)C(C(=O)OC)=C1C`, the Potency result is “inactive”.
Next, `COc1ccccc1Cn1c(=S)[nH]c2cc(C(=O)N3CCN(C)CC3)ccc2c1=O`: “inactive”.
`COc1cccc(CCNC(=O)c2cccc(NC(=O)C3=C(C)OCCS3)c2)c1`: the Potency was 11.7 µM (active).
For the compound `CCCCN(C1CCS(=O)(=O)C1)S(=O)(=O)c1ccc(C(C)C)cc1` (stereo not drawn), the Potency entry was “inactive”.
As for `NC1=NN(c2cccc(C(=O)O)c2)C(=O)C1`, the Potency is 13.1 µM (active).
`Cc1cccc(NC(=O)COc2ccccc2C)n1`: the Potency was 2.33 µM (active).
Next, `COc1cc(C(C(=O)NC2CCCC2)N(C(=O)c2ccco2)c2ccccc2C(C)=O)cc(OC)c1OC` (stereo not drawn): “inactive”.
As to `CCc1cc2c(=O)n(-c3ccccc3)c(SCC(=O)O)nc2s1`, the Potency result is “inactive”.
Next, `CCOC(=O)c1c(NC(=O)CN2C(=O)NC3(CCC(C)CC3)C2=O)sc(C)c1CC` (stereo not drawn): “inactive”; `Cc1ccc(C(=O)N/C(=C\c2cn(S(=O)(=O)N(C)C)c3ccccc23)C(=O)N2CCCC2)cc1`: “inactive”.
With `COc1cccc(N2C(=O)CC(N3CCN(S(=O)(=O)c4ccccc4)CC3)C2=O)c1` (stereo not drawn), the Potency entry was “inactive”.
With `O=C(Nc1ccc(C(=O)N2CCCCC2)cc1)c1cccc([N+](=O)[O-])c1`, the Potency result was “inactive”.
Take `CCN(CC)CCNC(=O)C1c2ccccc2C(=O)N(C)C1c1cn(C)c2ccccc12` (stereo not drawn): the Potency is 2.94 µM (active).
For `CC(C)(C)n1ncc2c(=O)n(Cc3c(Cl)cccc3Br)cnc21`, the Potency result was “inactive”.
As to `O=C(N/N=C/c1cc2c(cc1Br)OCO2)C1COc2ccccc2O1` (stereo not drawn), the Potency is 7.38 µM (active).
Regarding `Cc1sc(NC(=O)c2ccc3ncsc3c2)c(C(N)=O)c1C`, the Potency entry is “inactive”.
For the compound `CCCCCOC(=O)NCCOC(=O)Nc1ccc(C(=O)OCC)cc1`, the Potency was 11.7 µM (active).
For the compound `Cc1ccc(CNC(=O)C2CCN(S(=O)(=O)c3ccc4nc5c(c(C(=O)O)c4c3)CC(C)CC5)CC2)cc1` (stereo not drawn), the Potency result is “inactive”.
As for `CCc1nnc(NC(=O)c2c(O)c3c([nH]c2=O)CCCC3)s1`, the Potency result is “inactive”.
On to `CCN(C(=O)COC(=O)C1CCN(S(=O)(=O)c2ccc(C)c(C)c2)CC1)C1CCS(=O)(=O)C1` (stereo not drawn), for which the Potency entry is “inactive”.
Next, `O=C(C(=O)N1CCc2ccccc2C1)N1CCc2ccccc2C1`: “inactive”; `CCCCC(CCC(=O)Nc1ccc(C(=O)OCC)cc1)C(=O)O` (stereo not drawn): “inactive”.
With `O=C(CSc1nnc(CNC(=O)c2ccc(F)cc2)o1)Nc1ccc2c(c1)OCO2`, the Potency result is “inactive”.
In the case of `Cc1cc(=O)n2nc(N3CCC(C(=O)Nc4c(F)c(F)c(F)c(F)c4F)CC3)sc2n1`, the Potency is 4.15 µM (active).
For the compound `CNS(=O)(=O)c1ccc(NC(=O)Nc2ccc3c(c2)OCO3)cc1`, the Potency result is “inactive”.
For `CCC(C)NC(=O)C1CCC(=O)N1Cc1ccc(C)cc1` (stereo not drawn), the Potency is 11.7 µM (active).
In the case of `Nc1ccc2nn(-c3ccc(Cl)cc3)nc2c1`, the Potency entry is “inactive”.
With `COc1ccc(-c2nc3cc([N+](=O)[O-])ccc3o2)cc1OC`, the Potency result was “inactive”.
With `CCOC(=O)C1=C(CSc2nccn2C)NC(=O)NC1c1ccc(OC)cc1` (stereo not drawn), the Potency is 13.1 µM (active).
The value for `CCCCCCCNC(=O)C1(CC2CC(c3cccc(Br)c3)=NO2)CCN(C(=O)c2cc(OCC)c(OCC)c(OCC)c2)CC1` (stereo not drawn) was 0.329 µM (active); that for `COc1ccc(SCCN2CCN(CC(C)C)CCC2=O)cc1` was “inactive”; that for `Cc1c(C(=O)Nc2ccccn2)oc2ccc(Br)cc12` was “inactive”.
Consider `S=C(NCCC1=CCCCC1)Nc1ccccc1`, for which the Potency was 0.586 µM (active).
For `CC1(c2ccc(Cl)cc2)NC(=O)N(CC(=O)c2ccc3c(c2)OCO3)C1=O` (stereo not drawn), the Potency result was “inactive”.
For `CN(C)c1ccc(C2Nc3ccccc3C(=O)N2NS(=O)(=O)c2ccccc2)cc1` (stereo not drawn), the Potency entry was “inactive”.
Regarding `Fc1ccc(/C=N/n2c(COc3ccccc3)n[nH]c2=S)cc1`, the Potency result is “inactive”.
The value for `CCCCOC(=O)CCCc1ccc([N+](=O)[O-])cc1[N+](=O)[O-]` was “inactive”; that for `COc1cc(C(=O)Nc2ncccc2C)ccc1OCC(=O)N1CCOCC1` was “inactive”; that for `CCOCCCNC(=O)c1cn(CC(C)C)c(=O)c2c1c1ccccc1n2C` was “inactive”.
Next, `Cc1cc(C)cc(C(=O)NC(CC(N)=O)c2ccc(N3CCC(N4CCCCC4)CC3)c([N+](=O)[O-])c2)c1` (stereo not drawn): “inactive”.
The value for `COc1ccc2oc(C(=O)NCc3ccco3)c(C)c2c1` was “inactive”; that for `CN(CCC(=O)Nc1cc(S(=O)(=O)N(C)C)ccc1Cl)CC(=O)Nc1ccc(F)cc1` was “inactive”.
`Cn1c(=O)c2c(-c3cccc(Br)c3)c(C#N)c(N)nc2n(C)c1=O`: the Potency entry is “inactive”.
`OC(c1ccccc1)C(CN1CCOCC1)c1ccccc1` (stereo not drawn): the Potency result is “inactive”.
In the case of `CC(=O)Cn1cnc2c(cnn2-c2ccccc2)c1=O`, the Potency result is “inactive”.
For `Cc1cc(C)c(NC(=O)c2oc3ccccc3c2COc2ccccc2)c(C)c1`, the Potency is 5.22 µM (active).
As for `NC(=O)COC(=O)/C=C/c1ccc2ccccc2n1`, the Potency entry is “inactive”.
Turning to `NC(=O)c1oc2ccccc2c1NC(=O)CS(=O)(=O)c1ccccc1`, the Potency entry is “inactive”.
Regarding `O=C(c1cccnc1NCc1ccccc1)N1CCOCC1`, the Potency result was “inactive”.
Consider `COc1cc(NC(=O)CCNC(=O)Cn2ccc3ccccc3c2=O)cc(OC)c1OC`, for which the Potency result is “inactive”.
Consider `Cc1ccc(NC(=O)CN2C(=O)NC(C)(c3ccc(Cl)cc3)C2=O)c(Br)c1` (stereo not drawn), for which the Potency result was “inactive”.
Consider `O=C(CSc1ccc(-c2ccc(-n3cccn3)cc2)nn1)Nc1ccc([N+](=O)[O-])cc1`, for which the Potency result is “inactive”.
Take `CN(Cc1ccccc1)C(=O)COc1ccccc1`: the Potency entry was “inactive”.
Take `CC(Oc1cccc(Cl)c1)C(=O)Nc1ccc(S(=O)(=O)Nc2ncccn2)cc1` (stereo not drawn): the Potency entry is “inactive”.
Take `COc1ccccc1OCC(O)CN1CCOCC1` (stereo not drawn): the Potency result was “inactive”.
Consider `Nc1nnnn1/N=C/c1cc([N+](=O)[O-])ccc1O`, for which the Potency entry is “inactive”.
With `CSc1nccc(NC(=O)c2ccc(C(C)(C)C)cc2)n1`, the Potency result was “inactive”.
